According to PubChem BioAssay (Tox21):
Records with an inconclusive call do not appear. A number with no mark means an inactive call. The source made the active and inactive calls. The call rests on the fitted dose curve; in most records, active means well fitted activation curve with a large enough effect in the repeat runs; inconclusive means weak or mixed curves; inactive means no such curve, though single readings can be large or run the other way.

target: Nuclear receptor subfamily 1 group I member 2 (Rattus norvegicus) (UniProt Q9R1A7); assay: Rat pregnane X receptor (rPXR) activation by small molecules, qHTS assay (AID 1346983); conditions: rPXR luciferase reporter cells, One-Glo luminescence, 24 h; max activation: active compounds read high; further: nearly all actives have a fitted effect of over 20% in size
Sequence (Q9R1A7 whole entry, looked up): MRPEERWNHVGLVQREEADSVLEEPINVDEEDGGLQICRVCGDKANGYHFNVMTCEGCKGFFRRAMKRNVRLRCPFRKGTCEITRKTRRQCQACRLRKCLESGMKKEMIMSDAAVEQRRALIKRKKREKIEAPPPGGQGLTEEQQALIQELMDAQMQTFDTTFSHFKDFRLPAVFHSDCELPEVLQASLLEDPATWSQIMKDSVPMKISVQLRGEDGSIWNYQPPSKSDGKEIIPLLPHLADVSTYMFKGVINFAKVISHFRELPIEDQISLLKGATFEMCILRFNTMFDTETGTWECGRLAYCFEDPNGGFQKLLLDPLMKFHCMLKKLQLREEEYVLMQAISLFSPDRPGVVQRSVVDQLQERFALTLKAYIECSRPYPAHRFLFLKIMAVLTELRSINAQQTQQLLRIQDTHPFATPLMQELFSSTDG
Method in brief: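 Cell-based rPXR activation assay: rPXR cells, 2,000 per well, rested 5hr at 37 C, then exposed to compounds in DMSO for 24 hr at 37 C. Luciferase activity read by One-Glo luminescence after 30 min at room temperature.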
On the % scale 0 is the no-effect control and ±100 the full control effect.

SMILES	max activation [%]
O=C(O)/C=C/C(O)c1ccc(Cl)cc1 (stereo unspecified)	-1.46
CCOC(=O)[C@H](CCc1ccccc1)N[C@@H](C)C(=O)N1[C@H](C(=O)O)C[C@H]2CCCC[C@@H]21	-1.14
CSCCC(N)C(=O)O (stereo unspecified)	-0.631
CCCCCCCCCCCCCC(=O)OCC(COP(=O)([O-])OCC[N+](C)(C)C)OC(=O)CCCCCCCCCCCCC (stereo unspecified)	-1.21

target: Nuclear receptor subfamily 1 group I member 2 (Homo sapiens) (UniProt O75469); assay: CYP3A4 induction through human pregnane X receptor (PXR) by small molecules, qHTS assay (AID 1346984); conditions: DPX-2 HepG2 PXR, CYP3A4-luciferin luminescence, 24 h; series mostly up to 46.1 µM; activation: at the top concentration; further: nearly all actives have a fitted effect of over 40% in size
Method in brief: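 After 24 h at 37C with compound, DPX-2 cells (HepG2, co-transfected PXR response element and CYP3A4 promoter-luciferase) got 3uM final P450-Glo Luciferin-IPA for 3 h; One-Glo luminescence followed.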

SMILES	activation	Potency
c1ccc2c(c1)OCC(CN1CCCCC1)O2 (stereo unspecified)	-0.433%	–
C[Se]CC[C@H](N)C(=O)O	-6%	–
CN(Cc1ccccc1)Cc1ccccc1	-10.7%	–
O=C1CC[C@@H](C(=O)N[C@H]2C[C@@H]2c2ccccc2)N1	-6.96%	–
FC(F)(F)COCC(F)(F)F	-1.37%	–
NC[C@H]1O[C@H](O[C@H]2[C@H](O)[C@@H](O[C@H]3O[C@H](CO)[C@@H](O)[C@H](N)[C@H]3O)[C@H](N)C[C@@H]2N)[C@H](N)C[C@@H]1O	6.71% [at 20.6 µM]	–
CC[C@H]1OC(=O)C[C@@H](O)[C@H](C)[C@@H](O[C@@H]2O[C@H](C)[C@@H](O)[C@H](N(C)C)[C@H]2O)[C@@H](CCN2C[C@H](C)C[C@H](C)C2)C[C@@H](C)C(=O)/C=C/C(C)=C/[C@@H]1CO[C@@H]1O[C@H](C)[C@@H](O)[C@@H](OC)[C@H]1OC	5.41%	–
C=CC[N+]1([C@H]2C[C@H]3[C@@H]4CC[C@H]5C[C@H](O)[C@@H](N6CCOCC6)C[C@]5(C)[C@H]4CC[C@]3(C)[C@H]2OC(C)=O)CCCC1	-7.83%	–
c1ccc(-n2cnnn2)cc1	2.33%	–
NC(=O)c1cc[n+](CC2=C(C(=O)O)N3C(=O)[C@@H](NC(=O)C(c4ccccc4)S(=O)(=O)[O-])[C@H]3SC2)cc1 (stereo partly specified)	1.72% [at 20.6 µM]	–
N#Cc1c(N(CC(=O)O)CC(=O)O)sc(C(=O)O)c1CC(=O)O	-0.359%	–
CN1C(=O)C[C@@H](C(=O)N[C@@H](Cc2cnc[nH]2)C(=O)N2CCC[C@H]2C(N)=O)NC1=O	-13.9%	–
C[N+]1(CCCCC[N+]2(C)CCCC2)CCCC1	-3.36%	–
COC(=O)C(CN)c1c[nH]c2ccc(OC)cc12 (stereo unspecified)	-8.83%	–
CC(C)NCC1CCc2cc(CO)c([N+](=O)[O-])cc2N1 (stereo unspecified)	9.08% [at 20.6 µM]	–
N[C@@H](Cc1cnc[nH]1)C(=O)O	3.86%	–
N[C@H](CO)C(=O)O	-4.97%	–
C=C1[C@@H]2CC[C@@H](C2)C1(C)C	4.63%	–
Cc1cc(N)c2ccccc2[n+]1CCCCCCCCCC[n+]1c(C)cc(N)c2ccccc21	-14.9% [at 20.6 µM]	–

SMILES	activation	Potency
CC(C)C[C@@H](NC(=O)[C@@H](O)[C@H](N)Cc1ccccc1)C(=O)O	12.7%	–
CC[C@@H](C(=O)[C@@H](C)[C@@H](O)[C@H](C)CCc1ccc(C)c(O)c1C(=O)O)[C@H]1O[C@](CC)([C@H]2CC[C@](O)(CC)[C@H](C)O2)C[C@@H]1C	-11.5%	–
CN[C@@H]1[C@@H](O[C@H]2O[C@H](CO)[C@@H](N)[C@H](O)[C@H]2O)O[C@H]2C[C@@H](N)[C@@H](O[C@H]3[C@H](O)[C@@H](O)[C@H](N)C[C@@H]3N)O[C@@H]2[C@@H]1O	-6.92% [at 20.6 µM]	–
CC(C)=CCC/C(C)=C/CC/C(C)=C/CC/C=C(\C)CC/C=C(\C)CCC=C(C)C	-1.49%	–
CC(C)=CCC/C(C)=C/CC/C(C)=C/CC/C(C)=C/CC1=C(C)C(=O)c2ccccc2C1=O	3.27%	–
CO/N=C(\C(=O)N[C@@H]1C(=O)N2C(C(=O)[O-])=C(C[n+]3ccc(N)n3CCO)CS[C@H]12)c1csc(N)n1	-6.7%	–
CC1(C)C[C@@H]1C(=O)N/C(=C\CCCCSC[C@H](N)C(=O)O)C(=O)O	–	inactive
CCCCCCCCCC(=O)NO	-4.28%	–
CC/C(=C(/CC)c1ccc(OP(=O)(O)O)cc1)c1ccc(OP(=O)(O)O)cc1	-5.71%	–
NCC1CCC(C(=O)O)CC1 (stereo unspecified)	-2.97% [at 20.6 µM]	–
C=CCN1C(=O)C(CC(C)C)NC1=S (stereo unspecified)	–	inactive
Cc1ccc(C(C)(C)c2ccc(C)cc2)cc1	0.626%	–
O=C(O)[C@@H]1C[C@H](CP(=O)(O)O)CCN1	-4.01%	–
CC[C@@H](C)[C@H](N)C(=O)O	1.72%	–
CCC(=O)OC(OP(=O)(CCCCc1ccccc1)CC(=O)N1C[C@H](C2CCCCC2)C[C@H]1C(=O)O)C(C)C (stereo partly specified)	2.56%	–
C[N+](C)(C)CCOP(=O)(O)OP(=O)([O-])OC[C@H]1O[C@@H](n2ccc(N)nc2=O)[C@H](O)[C@@H]1O	5.35%	–
O=C(O)/C=C/C(O)c1ccc(Cl)cc1 (stereo unspecified)	-1.14%	–
CCOC(=O)[C@H](CCc1ccccc1)N[C@@H](C)C(=O)N1[C@H](C(=O)O)C[C@H]2CCCC[C@@H]21	20%	–
